{"source": "PubChem BioAssay AID932", "about": "(The Scripps Research Institute Molecular Screening Center, 2007)", "note": "The whole screen tested about 200,000 compounds, of which about 5,100 (2.5%) were called active. The sample as a whole holds a higher share of actives than the screen did. Values without a mark were called inactive.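 The calls were made as follows: active = activation above the screen-wide mean activation plus 3 SD (cut at about 130% in these data); inactive = the rest.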"}
{"test": "STAT1 signaling activators, primary screen, cell-based, HTS, luciferase reporter (AID 932);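 also: raw ratio to IFN-gamma control signal so 100% means no change and 0% no light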", "conditions": "NIH 3T3 STAT1-luciferase reporter, IFN-gamma, luminescence; at 5.5 µM; stronger effect = higher value; 100% = IFN-gamma alone, no compound"}
{"smiles": "COc1ccc(NC(=O)Nc2ccc3nc(C)c(C)nc3c2)cc1", "activation (% of control)": "103%"}
{"smiles": "CC(=O)c1cnc(SCCN2C(=O)c3ccccc3C2=O)nc1C", "activation (% of control)": "95.5%"}
{"smiles": "CC(C)COC(=O)c1ccc(NC(=O)C2C3C=CC(C3)C2C(=O)O)cc1", "note": "(configuration not stated)", "activation (% of control)": "138% (active)"}
{"smiles": "N#Cc1c(NC(=O)C2CCCO2)sc2c1CCCCC2", "note": "(configuration not stated)", "activation (% of control)": "139% (active)"}
{"smiles": "O=C(Nc1cccc(Cl)c1)OCc1ccccn1", "activation (% of control)": "130% (active)"}
{"smiles": "CCOC(=O)c1oc2c(CN3CCN(CCO)CC3)c(O)c(CC)cc2c(=O)c1-c1nc2ccccc2s1", "activation (% of control)": "104%"}
{"smiles": "CCN(CC)N=Nc1cccc(NC(C)=O)c1", "activation (% of control)": "88.6%"}
{"smiles": "C/C(=N\\Nc1nc(Nc2ccccc2)nc(N2CCOCC2)n1)c1cccs1", "activation (% of control)": "92.8%"}
{"smiles": "O=c1c(Cl)c(NC2CC2)cnn1-c1ccccc1", "activation (% of control)": "108%"}
{"smiles": "Cc1cccc(-n2ncc3c(N4CCc5ccccc54)ncnc32)c1", "activation (% of control)": "113%"}
{"smiles": "CCCCNC(=O)Nc1c(C)cc(SC#N)cc1C", "activation (% of control)": "97.9%"}
{"smiles": "O=S(=O)(c1cccc(C(F)(F)F)c1)N1CCN(c2cnccn2)CC1", "activation (% of control)": "108%"}
{"smiles": "Cc1ccc(-c2csc(NC(=O)Cc3cccs3)n2)cc1C", "activation (% of control)": "111%"}
{"smiles": "CCOC(=O)C1(CCOc2ccccc2)CCN(C(=O)c2cncs2)CC1", "activation (% of control)": "99.2%"}
{"smiles": "C/C(CCC(=O)OC[C@H]1O[C@H](C#Cc2ccccc2)C=C[C@@H]1Oc1ccc(C)cc1)=N\\OC[C@@H](O)[C@H]1O[C@@H]2OC(C)(C)O[C@@H]2[C@H]1O", "activation (% of control)": "106%"}
{"smiles": "Cc1cccc(NC(=O)Nc2ccc3c(c2)OCO3)n1", "activation (% of control)": "168% (active)"}
{"smiles": "O=C(CC(=O)N/N=C\\c1ccc(F)cc1)NCCc1ccccc1", "activation (% of control)": "100%"}
{"smiles": "Cc1cc(NC(=O)Nc2ccccc2[N+](=O)[O-])no1", "activation (% of control)": "114%"}
{"smiles": "CCOC(=O)c1c(CN(C)C)n(-c2ccccc2)c2cc(Br)c(O)cc12", "activation (% of control)": "101%"}
{"smiles": "COc1nc(-c2ccc(Cl)cc2)ccc1-c1noc(-c2cccs2)n1", "activation (% of control)": "108%"}
{"smiles": "COc1ccc(/C=N/S(=O)(=O)c2ccccc2)cc1OC", "activation (% of control)": "107%"}
{"smiles": "CC(=O)c1ccc(NC(=O)c2ccc3c(Cl)c4c(nc3c2)CCCC4)cc1", "activation (% of control)": "113%"}
{"smiles": "CC1CCC(NC(=O)C2c3ccccc3C(=O)N2Cc2ccc3c(c2)OCO3)CC1", "note": "(configuration not stated)", "activation (% of control)": "89.6%"}
{"smiles": "CCOC(=O)N1CCN(c2cc(C)c([N+](=O)[O-])cc2F)CC1", "activation (% of control)": "77.6%"}
{"smiles": "O=C(Nc1ccncc1)c1ccccc1[N+](=O)[O-]", "activation (% of control)": "105%"}
{"smiles": "COc1ccc(-c2cn(-c3ccc(OC)cc3)c(=S)[nH]2)cc1", "activation (% of control)": "110%"}
{"smiles": "Cc1cc(NC(=O)CSc2nccn2-c2ccc([N+](=O)[O-])cc2)no1", "activation (% of control)": "95.1%"}
{"smiles": "COc1cc(CN2CCN(Cc3ccc(C)cc3)CC2)c([N+](=O)[O-])cc1OC", "activation (% of control)": "90.7%"}
{"smiles": "CCc1ccc(NC(=O)N2CCN(c3ccccc3)CC2)cc1", "activation (% of control)": "109%"}
{"smiles": "Cc1nc(N2CCCCC2)sc1C=O", "activation (% of control)": "96.9%"}
{"smiles": "COCCOC(=O)c1c(C)oc2cc(Br)c(OCC(N)=O)cc12", "activation (% of control)": "94.5%"}
{"smiles": "CCOC(=O)CSc1nc2ccc(C)cc2[nH]1", "activation (% of control)": "111%"}
{"smiles": "Cc1ccc(-c2csc(NC(=O)c3cnccn3)n2)cc1C", "activation (% of control)": "105%"}
{"smiles": "Cc1ccccc1-c1nnn(CC(=O)c2ccc(S(=O)(=O)N3CCCC3)cc2)n1", "activation (% of control)": "96.4%"}
{"smiles": "CN1CCCC(OC(=O)COc2ccc(Br)cc2)C1", "note": "(configuration not stated)", "activation (% of control)": "101%"}
{"smiles": "O=C(NC1CCCC1)c1ccc(Br)s1", "activation (% of control)": "108%"}
{"smiles": "N/C(=N\\OC(=O)CCC1CCCCC1)c1ccccn1", "activation (% of control)": "130% (active)"}
{"smiles": "CCOC(=O)c1sc(=NC(=O)/C=C/c2cccs2)n(C)c1C", "activation (% of control)": "140% (active)"}
{"smiles": "CC(NC(=O)COC(=O)c1ccc2c(c1)OCO2)c1ccccc1", "note": "(configuration not stated)", "activation (% of control)": "102%"}
{"smiles": "COc1cccc(/C(C)=N/Nc2ncc(Cl)cc2Cl)c1", "activation (% of control)": "126%"}
{"smiles": "COc1ccc2nc(NC(=O)[C@@H]3CCCN3C(=O)c3cccs3)sc2c1", "activation (% of control)": "103%"}
{"smiles": "Cc1nn(C)c(C)c1CN(C(=O)CCc1nnc(Cc2c[nH]c3ccccc23)o1)C(C)C", "activation (% of control)": "99.9%"}
{"smiles": "CC(=O)c1sc(N/N=C/c2ccc(C(C)C)cc2)nc1C", "activation (% of control)": "158% (active)"}
{"smiles": "CCn1ccnc1CN1CCCC(C(=O)c2ccc3c4c(cccc24)CC3)C1", "note": "(configuration not stated)", "activation (% of control)": "89.5%"}
{"smiles": "Cc1nnc(NC(=O)/C=C/c2ccco2)s1", "activation (% of control)": "105%"}
{"smiles": "CC1CCN(S(=O)(=O)c2ccc3ncn(CC(=O)N(C)C4CCCCC4)c(=O)c3c2)CC1", "activation (% of control)": "100%"}
{"smiles": "CC(=C/c1ccccc1)/C=N/NC(=O)c1cc(C)oc1C", "activation (% of control)": "117%"}
{"smiles": "Cc1ccc(N/C=C/C(=O)c2ccccc2)cc1C", "activation (% of control)": "142% (active)"}
{"smiles": "CC(Oc1ccccc1F)C(=O)NN", "note": "(configuration not stated)", "activation (% of control)": "98%"}
{"smiles": "COc1ccc(-c2csc(-c3cccs3)n2)cc1OC", "activation (% of control)": "182% (active)"}
{"smiles": "CCOc1ccc2nc(SC(CC)C(=O)Nc3cc(C)on3)sc2c1", "note": "(configuration not stated)", "activation (% of control)": "86.5%"}
{"smiles": "Cc1ccoc1C(=O)Nc1cccc(Oc2ccccc2)c1", "activation (% of control)": "137% (active)"}
